Source: PubChem BioAssay (NCI)
The panel holds about 83,000 compounds, 20% with a hit somewhere; the sample as a whole holds those more often.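 Values shown are percent growth following 48 h exposure of cells in 96-well plates to a single concentration of compound; below 10 was considered active.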 Calls of active or inactive are those of the source.

Test system: HL-60(TB) leukemia
Assay: NCI-60 one-dose screen, 48 h (100 = growth as untreated, 0 = no growth, -100 = all killed)
Details: 10 µM unless noted

SMILES | growth
COc1ccc2c(c1)C(=O)/C(=C/c1cccc(OCC(=O)Nc3nc4c(s3)CCCC4)c1)O2 | -70.8% (active)
O=CN1N=C(c2cccc(Nc3ccnc4cc(Cl)ccc34)c2)CC1c1ccc(Cl)cc1 (stereo not given) | -4.94% (active)
COc1cc(C(=O)Nc2cc(O)c(C/C=C(\C)CCC=C(C)C)c(O)c2)cc2c1O[C@]1(C)CC[C@@H](O)C(C)(C)[C@H]1C2 | -3.87% (active)
c1cc(OCCN2CCCCCC2)ccc1CNc1ccc2nc(CCC3CCCCC3)[nH]c2c1 | 22.9% (inactive)
COc1cc(CNc2oc(-c3ccccc3)c(-c3ccccc3)c2C#N)cc(CN2CCN(C)CC2)c1O | 75.7% (inactive)
CCCCOc1c(N)cccc1C(=O)OCCN(CC)CC | 64.3% (inactive)
COc1ccc(-c2cc(Cc3cccs3)c(=O)n(Cn3ccc4ccccc43)n2)cc1 | 98.4% (inactive)
CCCCCCCCn1ccc2cc(NC(=O)CN3CCN(c4nc(C)cc(N5CCCCC5)n4)CC3)ccc21 | 71% (inactive)
c1cn2cc(-c3ccc4cn[nH]c4c3)nc(Nc3ccc(N4CCOCC4)cc3)c2n1 | 71.1% (inactive)
NC(=O)c1ccc2c(c1)OCO2 | 103% (inactive)
Cc1ccc(C)n1-c1ccsc1C(=O)NNC(=O)C(Cl)Cl | 106% (inactive)
O=C1/C(=C/N2N=C(c3ccc4ccccc4c3)CC2c2ccccc2O)SC(=S)N1c1cccnc1 (stereo not given) | -15.3% (active)
COc1ccc(/C=N\NC(=O)c2ccncc2)cc1O | 97.9% (inactive)
Cc1cc(C)c(/C=C2\C(=O)Nc3ccc(NC(=O)CCCCCCC(=O)NO)cc32)[nH]1 | 19.4% (inactive)
Nc1nc(N)c2cc(NCc3ccc(Cl)c(Cl)c3)ccc2n1 | -65.7% (active)
CSc1nc(Nc2cccc(NC(=O)/C(C#N)=C/c3c(Cl)cccc3Cl)c2)c(C#N)c(-c2cccc([N+](=O)[O-])c2)n1 | 58.3% (inactive)
O=S1(=O)N(Cc2ccccc2)[C@@H](Cc2ccccc2)C2O[C@H]2[C@H](Cc2ccccc2)N1Cc1ccccc1 (stereo not given in full) | 46% (inactive)
Nc1cc(F)ccc1[N+](=O)[O-] | 115% (inactive)
C[n+]1c2ccccc2nc2ccccc21 | 13.3% (inactive)
NS(=O)(=O)c1ccc(N=Nc2ccc(-c3nn4cc(-c5ccccc5)nc4s3)cc2)cc1 | 91.5% (inactive)

SMILES | growth
C=C(CNCCc1ccc(O)cc1)[C@@H]1CC[C@]2(CO)CC[C@]3(C)[C@H](CC[C@@H]4[C@@]5(C)CCC(=O)C(C)(C)[C@@H]5CC[C@]43C)[C@@H]12 | -41.5% (active)
O=C(N/N=C/[C@H](O)[C@H](O)[C@H](O)CO)c1ccc(NC(=O)c2cccnc2)cc1 | 100% (inactive)
CC1=CC2OC34COC3CC(OC(=O)C(F)(F)F)C4(C)C2(C)CC1 (stereo not given) | 114% (inactive)
COc1ccc(C(=O)/C=C/c2cccc([N+](=O)[O-])c2)c(OC)c1 | -10.4% (active)
C=C(OC(C)=O)c1ccccc1 | 72.9% (inactive)
C=C(C)[C@@H]1CC[C@]2(C(N)=O)CC[C@]3(C)[C@H](CC[C@@H]4[C@@]5(C)C/C(=C/c6ccco6)C(=O)C(C)(C)[C@@H]5CC[C@]43C)[C@@H]12 | 93.2% (inactive)
CCc1nc(N)nc(N)c1C#CC(C)c1cc(-c2ccnc(C)c2)c2oc(C)nc2c1 (stereo not given) | -42.4% (active)
COc1ccc(C(C)c2cc(OC)c(OC)c(OC)c2)cc1 (stereo not given) | -15.6% (active)
COC(=O)C[C@@H]1CC=CC(=O)/C1=C(O)/C=C/c1ccccc1 | -10.7% (active)
O=C(/C=C/c1ccc(B(O)O)cc1)/C=C/c1ccc(B(O)O)cc1 | 21.7% (inactive)
Clc1cccc(C2Cc3cnccc3-c3[nH]c4ccncc4c32)c1 (stereo not given) | 25.3% (inactive)
CCCCNc1nnc(-c2cc(-c3cc4ccccc4o3)nn2-c2ccccc2)o1 | 86.5% (inactive)
Cc1cccc(C)c1NC(=O)CSC(=S)N1CCN(CCOCCO)CC1 | 88.7% (inactive)
Cc1cc(C)n(CC(=O)Nc2ccc(-c3nc4ccccc4s3)cc2)n1 | 103% (inactive)
COC(=O)c1oc2c(C(=O)/C=C/c3ccc(OC)cc3)c(OCCCN3CCCCC3)ccc2c1C | -54.7% (active)
Cc1nc(-c2ccccc2)cc2c(O)c(C(=O)NN)[nH]c(=O)c12 | 126% (inactive)
Oc1c(Br)c(Br)c(O)c(Br)c1Br | 94.3% (inactive)
CC1=CC(=O)CC(C)(C)[C@@]1(O)/C=C/[C@@H](C)O | 110% (inactive)
c1ccc2cc(Cn3c[n+](Cc4ccc5ccccc5c4)c4ccccc43)ccc2c1 | -66.3% (active)
CN(C)CCCn1c2nc(=O)[nH]c(=O)c-2nc2cc(Cl)c(Cl)cc21 | 76% (inactive)
